PubChem BioAssay
Calls of active or inactive are those of the source. Unless noted, no rule for the calls is given here.

Tests used:
[1] = anti-His antibody binders, primary screen, artefact control for SMM control protein annotation, biochemical, small-molecule microarray, 635 nm fluorescence (AID 1128); details: anti-His Alexa647 antibody binding, higher = more signal;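 also: score merges feature fluorescence with signal-to-noise for each printed compound spot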
[2] = system: Human papillomavirus type 1a E7 protein (residues 1-88); experiment: HPV1a E7 small-molecule binders, primary screen, biochemical, small-molecule microarray, residues 1-88, 635 nm (AID 1129); details: small-molecule microarray binding, fluorescence 635 nm; higher = more signal
[3] = molecular target: Focal adhesion kinase 1 (Homo sapiens) (UniProt Q05397); experiment: small-molecule microarray binders of FAK, primary screen, biochemical, 635/667 nm fluorescence, BSA, DTT (AID 1130); details: PTK2 binding, 635 nm fluorescence, higher = more signal;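 also: composite of spot emission at 667 nm and signal to noise over triplicate slides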
[4] = system: Fibrinogen (Alexa647-labelled); experiment: fibrinogen binders on compound microarrays, profiling panel, artefact control for SMM control-protein annotation, biochemical, small-molecule microarray, 635/667 nm fluorescence (AID 1131); details: fibrinogen-A647 binding fluorescence, higher = more signal;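 also: z-score merges 667 nm fluorescence with per-spot signal-to-noise over triplicate slides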
[5] = molecular target: Follistatin (Homo sapiens) (UniProt P19883); experiment: follistatin binders on small-molecule microarrays, primary screen, biochemical, small-molecule microarray, 635/667 nm fluorescence (AID 1132); details: FST binding, 635 nm fluorescence, higher = more signal
[6] = molecular target: Fibroblast growth factor 2 (Homo sapiens) (UniProt P09038); experiment: FGF2 binders on small-molecule microarrays, primary screen, biochemical, small-molecule microarray, 635/667 nm fluorescence (AID 1133); details: small-molecule microarray binding, FGF2, fluorescence 635/667; higher = more signal
[7] = mitochondrial membrane potential change in A549 cells, profiling panel, cell-based, JC-1 fluorescence, basal, 24 h, 100 nL (AID 1138); details: higher = more signal;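 also: A549 lung adenocarcinoma cells under basal conditions with no added stimulus; test concentration not given here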
[8] = system: Lefty1; experiment: Lefty1 binders on small-molecule microarrays, primary screen, biochemical, small-molecule microarray, 635/667 nm fluorescence (AID 1139); details: small-molecule microarray binding, fluorescence 635/667; higher = more signal
[9] = system: wheat germ agglutinin (Triticum aestivum), Alexa647-labelled; experiment: wheat germ agglutinin binders on compound microarrays, profiling panel, artefact control for SMM control-protein annotation, biochemical, small-molecule microarray, 635/667 nm fluorescence (AID 1140); details: WGA-A647 binding, 635 nm fluorescence, higher = more signal;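 also: score merges 667 nm feature emission with signal to noise over triplicate slides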
[10] = molecular target: Luciferin 4-monooxygenase (Photinus pyralis) (UniProt P08659); experiment: firefly luciferase enzyme inhibitors, primary screen, biochemical, luminescence, purified enzyme, 2006 set (AID 1141); details: SteadyGlo luminescence, 30 min, higher = more signal, called active from +8 up or from −8 down;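 also: cell-free assay with purified firefly luciferase at 100 ng per well in PBS; test concentration not given here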
[11] = system: Wnt5a (protein binding on small-molecule microarray); experiment: Wnt5a binders on small-molecule microarray, primary screen, biophysical, 635/667 nm fluorescence (AID 1142); details: 635 nm fluorescence, higher = more signal;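 also: fluorescence read at 667 nm with signal to noise per printed feature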
[12] = cell viability in Huh7 cells, primary screen, cytotoxicity control for HCV replication inhibitor project, CellTiter-Glo luminescence, basal, 48 h (AID 1143); details: Huh7 HCV replicon, higher = more signal, called active from +8 up or from −8 down;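 also: Huh7 hepatoma cells carrying a hepatitis C replication reporter with no stimulus; test concentration not given here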
[13] = P. aeruginosa biofilm formation inhibitors, primary screen, PAO1 strain, BacTiter-Glo luminescence, LB-PBS (AID 1144); details: 12 h, higher = more signal
[14] = CREB reporter modulators without forskolin, primary screen, cell-based, PC12, CRE-LacZ reporter, unstimulated (AID 1145); details: no forskolin, luminescence, 4.5 h, higher = more signal, called active from +8 up or from −8 down
[15] = CREB reporter modulators under forskolin, primary screen, cell-based, PC12, CRE-LacZ reporter, forskolin-stimulated (AID 1146); details: luminescence, 4.5 h, higher = more signal, called active from +8 up or from −8 down;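 also: PC12 cells with 6xCRE LacZ reporter stimulated by forskolin 10 µM; beta-galactosidase reporter signal reflecting CREB driven transcription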
[16] = molecular target: Streptavidin (Streptomyces avidinii) (UniProt P22629); experiment: streptavidin binders on small-molecule microarray, primary screen, artefact control for SMM compound annotation, biophysical, 635/667 nm fluorescence (AID 1147); details: streptavidin binding, higher = more signal;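 also: signal reflects streptavidin binding to arrayed compounds as a control protein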
[17] = small-molecule binders of probe aInhba, primary screen, biochemical, small-molecule microarray, 635/667 nm fluorescence (AID 1148); details: higher = more signal;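 also: score merges 667nm spot fluorescence with signal-to-noise for antibody binding to printed compounds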
[18] = molecular target: Torsin-1A (Homo sapiens) (UniProt O14656); experiment: torsin A binders from cell lysate, primary screen, small-molecule microarray, wild-type, 635/667 nm (AID 1149); details: COS7 hTOR1A-WT lysate, 635 nm fluorescence, higher = more signal
[19] = molecular target: Torsin-1A (Homo sapiens) (UniProt O14656); experiment: small-molecule binders of mutant TOR1A in lysate, primary screen, cell lysate, small-molecule microarray, COS7 lysate, 635/667 nm fluorescence (AID 1150); details: COS7 hTOR1A mutant lysate, 635 nm fluorescence, higher = more signal;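 also: score pools 667 nm emission and signal to noise measuring lysate protein binding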
[20] = system: Sonic hedgehog protein (Shh); experiment: small-molecule binders of Shh protein, primary screen, biochemical, small-molecule microarray, 635/667 nm fluorescence (AID 1151); details: small-molecule microarray binding, 635 nm fluorescence; higher = more signal;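 also: Shh protein binding to compounds spotted on small-molecule microarray slides; score combines spot fluorescence intensity with signal-to-noise across triplicate slides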

Sequence of Luciferin 4-monooxygenase (Photinus pyralis) (P08659 whole entry, looked up): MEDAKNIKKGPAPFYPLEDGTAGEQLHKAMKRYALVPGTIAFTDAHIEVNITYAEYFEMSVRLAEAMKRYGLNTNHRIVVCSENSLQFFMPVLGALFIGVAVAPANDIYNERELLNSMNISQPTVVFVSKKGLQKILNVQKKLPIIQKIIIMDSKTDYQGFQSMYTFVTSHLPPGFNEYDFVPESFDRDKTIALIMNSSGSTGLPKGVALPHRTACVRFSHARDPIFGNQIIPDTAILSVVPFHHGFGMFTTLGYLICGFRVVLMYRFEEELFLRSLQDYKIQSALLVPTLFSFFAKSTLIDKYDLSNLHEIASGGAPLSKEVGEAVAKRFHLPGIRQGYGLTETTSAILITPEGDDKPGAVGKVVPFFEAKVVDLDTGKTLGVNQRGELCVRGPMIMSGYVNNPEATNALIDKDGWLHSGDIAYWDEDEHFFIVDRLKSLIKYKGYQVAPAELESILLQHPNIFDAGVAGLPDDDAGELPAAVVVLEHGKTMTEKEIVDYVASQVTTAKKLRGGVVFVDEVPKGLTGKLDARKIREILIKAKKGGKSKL
Sequence of Torsin-1A (Homo sapiens) (O14656 whole entry, looked up): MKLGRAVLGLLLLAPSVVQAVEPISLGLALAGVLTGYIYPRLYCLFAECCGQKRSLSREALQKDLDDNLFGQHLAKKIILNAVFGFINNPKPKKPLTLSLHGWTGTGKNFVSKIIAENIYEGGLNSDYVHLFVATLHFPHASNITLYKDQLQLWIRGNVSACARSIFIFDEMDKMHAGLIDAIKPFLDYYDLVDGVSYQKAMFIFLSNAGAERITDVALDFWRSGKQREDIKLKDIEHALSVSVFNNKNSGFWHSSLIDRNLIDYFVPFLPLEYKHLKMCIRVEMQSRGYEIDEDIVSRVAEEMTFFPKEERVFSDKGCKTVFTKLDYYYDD
Sequence of Streptavidin (Streptomyces avidinii) (P22629 whole entry, looked up): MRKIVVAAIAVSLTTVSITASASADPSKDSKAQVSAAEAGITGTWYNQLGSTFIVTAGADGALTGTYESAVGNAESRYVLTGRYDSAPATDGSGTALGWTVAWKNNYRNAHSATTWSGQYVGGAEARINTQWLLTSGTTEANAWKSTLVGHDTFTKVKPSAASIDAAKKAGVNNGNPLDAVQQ
Sequence of Fibroblast growth factor 2 (Homo sapiens) (P09038 whole entry, looked up): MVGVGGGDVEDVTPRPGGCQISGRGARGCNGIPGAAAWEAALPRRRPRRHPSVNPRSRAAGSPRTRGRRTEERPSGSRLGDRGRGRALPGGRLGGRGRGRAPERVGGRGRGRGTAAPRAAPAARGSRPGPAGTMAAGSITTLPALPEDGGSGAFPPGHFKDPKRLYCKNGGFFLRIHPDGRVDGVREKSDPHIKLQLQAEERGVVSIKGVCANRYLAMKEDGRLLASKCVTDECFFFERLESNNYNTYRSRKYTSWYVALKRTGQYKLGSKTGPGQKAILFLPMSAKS
Sequence of Follistatin (Homo sapiens) (P19883 whole entry, looked up): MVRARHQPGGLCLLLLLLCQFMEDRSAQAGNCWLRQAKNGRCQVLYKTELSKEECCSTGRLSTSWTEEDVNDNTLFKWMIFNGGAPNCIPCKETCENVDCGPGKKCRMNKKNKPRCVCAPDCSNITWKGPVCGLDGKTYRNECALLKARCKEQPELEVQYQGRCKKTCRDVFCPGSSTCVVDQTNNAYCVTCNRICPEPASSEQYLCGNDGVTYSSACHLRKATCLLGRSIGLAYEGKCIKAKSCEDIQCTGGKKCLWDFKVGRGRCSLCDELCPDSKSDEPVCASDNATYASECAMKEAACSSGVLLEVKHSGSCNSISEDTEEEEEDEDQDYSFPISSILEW
Sequence of Focal adhesion kinase 1 (Homo sapiens) (Q05397 whole entry, looked up): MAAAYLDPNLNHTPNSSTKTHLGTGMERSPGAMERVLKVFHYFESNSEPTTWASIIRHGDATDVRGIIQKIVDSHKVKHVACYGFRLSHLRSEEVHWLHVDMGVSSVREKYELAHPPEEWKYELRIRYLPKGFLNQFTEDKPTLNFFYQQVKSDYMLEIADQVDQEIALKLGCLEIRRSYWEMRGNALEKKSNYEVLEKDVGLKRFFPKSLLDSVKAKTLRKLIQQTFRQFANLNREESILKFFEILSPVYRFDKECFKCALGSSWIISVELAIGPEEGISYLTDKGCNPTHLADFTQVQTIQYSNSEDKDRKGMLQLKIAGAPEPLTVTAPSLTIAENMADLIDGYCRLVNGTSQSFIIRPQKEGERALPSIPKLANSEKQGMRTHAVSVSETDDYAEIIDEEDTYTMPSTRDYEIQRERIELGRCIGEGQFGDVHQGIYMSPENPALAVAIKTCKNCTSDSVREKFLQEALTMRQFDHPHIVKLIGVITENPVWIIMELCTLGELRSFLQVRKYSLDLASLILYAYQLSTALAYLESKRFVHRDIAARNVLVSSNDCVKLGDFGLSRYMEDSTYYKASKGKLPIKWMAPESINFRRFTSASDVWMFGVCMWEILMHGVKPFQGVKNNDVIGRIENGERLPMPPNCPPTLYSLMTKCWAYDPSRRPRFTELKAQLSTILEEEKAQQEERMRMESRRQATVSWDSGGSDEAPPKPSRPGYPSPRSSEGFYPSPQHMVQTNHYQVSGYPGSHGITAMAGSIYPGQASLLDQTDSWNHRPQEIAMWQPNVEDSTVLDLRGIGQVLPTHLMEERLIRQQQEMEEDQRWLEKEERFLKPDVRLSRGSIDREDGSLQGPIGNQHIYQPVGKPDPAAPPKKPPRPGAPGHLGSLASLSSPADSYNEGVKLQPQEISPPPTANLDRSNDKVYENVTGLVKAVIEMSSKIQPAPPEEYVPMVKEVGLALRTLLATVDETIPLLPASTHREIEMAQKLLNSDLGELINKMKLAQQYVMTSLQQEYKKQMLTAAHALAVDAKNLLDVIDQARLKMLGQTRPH

Structure (SMILES) | composite z-score [1] | composite z-score [2] | composite z-score [3] | composite z-score [4] | composite z-score [5] | composite z-score [6] | z-score [7] | composite z-score [8] | composite z-score [9] | z-score [10] | composite z-score [11] | z-score [12] | z-score [13] | z-score [14] | z-score [15] | composite z-score [16] | composite z-score [17] | composite z-score [18] | composite z-score [19] | composite z-score [20]
O=C1OCC=C[C@H]2OC34C=CCN(c5ccc(Cl)cc5)C(=O)[C@H]3N(CCO)C(=O)[C@@H]4[C@@H]12 (stereo not given in full) | 0.745 | -0.658 | -0.588 | -1.36 | -1.12 | -1.06 | 0.805 | -0.78 | -0.729 | -0.386 (inactive) | -0.649 | 0.168 (inactive) | 3.17 (inactive) | 0.601 (inactive) | -0.663 (inactive) | -1.02 | -0.26 | -0.846 | -1.84 | -0.889
COc1cc2c(cc1O)C(C)N(Cc1ccc([N+](=O)[O-])o1)CC2 (stereo not given) | 1.63 | 1.1 | 0.243 | 0.824 | 0.542 | 0.18 | 0.275 | 0.18 | 0.918 | -0.0107 (inactive) | 0.322 | 0.143 (inactive) | -0.158 (inactive) | -0.258 (inactive) | 1.6 (inactive) | 0.97 | 0.303 | 0.682 | 0.897 | 0.0196
O=C1O[C@H](c2ccccc2)[C@H](c2ccccc2)N2[C@H]1[C@@H](C(=O)O)[C@]1(C(=O)Nc3ccc(C#CC4=CCCCC4)cc31)[C@H]2c1ccc(O)cc1 | 0.687 | 0.394 | 0.0304 | 0.987 | 1.35 | 0.392 | -2.35 | 0.841 | 0.362 | -2.89 (inactive) | 0.423 | -0.53 (inactive) | 0.608 (inactive) | 1.72 (inactive) | 0.945 (inactive) | -0.0343 | -0.157 | -0.107 | 0.298 | 1.22
CCCCO[C@H]1C[C@H]2C(I)=C[C@@H]1C(=O)[C@]21CO1 | 1.74 | -0.522 | 0.047 | -0.886 | 0.145 | 0.129 | 0.258 | 0.351 | -0.164 | 0.274 (inactive) | -0.0784 | -0.232 (inactive) | 0.0666 (inactive) | 0.496 (inactive) | 0.672 (inactive) | -0.258 | -0.161 | -0.336 | -0.145 | 0.816
COCCCNC(=O)[C@]1(CCS(=O)(=O)c2ccccc2)N=C(c2ccc(OCCCO)cc2)O[C@@H]1c1ccccc1CN=[N+]=[N-] | 3.31 | 1.25 | 1.44 | 0.986 | 1.32 | 0.803 | 0.705 | 0.144 | 1.45 | -0.842 (inactive) | 1.31 | -0.635 (inactive) | 0.267 (inactive) | -0.781 (inactive) | -0.969 (inactive) | 2.07 | 0.424 | 1.35 | 0.738 | 0.36
C=C[C@@H](COC(C)=O)N(C(=O)OC(C)(C)C)S(=O)(=O)c1ccc(Br)cc1 | 1.5 | 0.966 | 0.233 | 0.741 | 1.53 | 1.89 | 0.307 | 1.65 | 1.1 | -0.149 (inactive) | 0.423 | -0.284 (inactive) | 1.01 (inactive) | 0.391 (inactive) | -0.739 (inactive) | 0.802 | -0.231 | 0.814 | 0.559 | 2.16
COC1OC[C@]2(C)[C@H]3C4=C(CN2C(=O)OC(C)(C)C)[C@H](C)C(CO)C(CO)C4CC[C@@H]13 (stereo not given in full) | 2.1 | 1.24 | 1.14 | 0.998 | 1.05 | -0.636 | 2.03 | -0.664 | 1.41 | 0.0207 (inactive) | 0.987 | -0.14 (inactive) | 0.326 (inactive) | 0.197 (inactive) | 0.212 (inactive) | 2.17 | 0.109 | 0.288 | 0.86 | -0.0425
CC(C)N1CC=CC23O[C@@H]4C=CCOC(=O)[C@@H]4[C@H]2C(=O)N(CCCO)[C@@H]3C1=O (stereo not given in full) | 1.59 | 0.672 | 1.01 | -1.14 | -0.0511 | -0.849 | -0.384 | -0.133 | -0.17 | -3.85 (inactive) | -0.26 | -5.24 (inactive) | -2.47 (inactive) | -1.31 (inactive) | -0.931 (inactive) | -0.941 | -0.182 | 1.12 | 0.874 | -0.182
[N-]=[N+]=Nc1ccccc1[C@H]1OC(c2ccc(OCCCO)cc2)=N[C@@]1(Cc1ccccc1)C(=O)N1CCCCC1 | 1.55 | 1.2 | 0.724 | 0.963 | 1.45 | 1.67 | -1.43 | 0.0229 | 0.945 | -6.62 (inactive) | 1.57 | -3.95 (inactive) | -0.21 (inactive) | 0.722 (inactive) | -0.585 (inactive) | 1.16 | 0.395 | 0.728 | 0.373 | 0.021
NC(N)=NCCCn1cc(CNC(=O)[C@@H](N)Cc2ccccc2)nn1 | 0.499 | -0.505 | -0.242 | -0.845 | 1.42 | 0.943 | -0.55 | 1.05 | 0.465 | 0.36 (inactive) | -0.0448 | -0.109 (inactive) | 1.6 (inactive) | -0.491 (inactive) | 0.35 (inactive) | -0.298 | 0.017 | 0.485 | 0.142 | 1.08
